Measurements published in PubChem BioAssay.
Several values for one entry are separate records, joined by “and”; a condition that tells them apart may be missing. Equal values may be shown once. Activity calls are given as the source filed them. The rule behind the calls is not given here.

How the values were obtained:
[1] = liver-stage malaria parasite load reduction – cell-based, known kinase inhibitor set, luminescence, hepatoma host viability (AID 624392); conditions: Plasmodium liver stage in hepatoma cells, luciferase luminescence, concentration not given here; liver cell % of control: measured here: host liver cell viability; parasite % of control: stronger effect = lower value;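 note: infected cells incubated roughly two days before readout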
[2] = tested on: Neuropilin-2 / VEGF-C interaction (human); test: small molecules blocking Neuropilin-2/VEGF-C interaction – biochemical, microplate binding format, z-score (AID 743281); conditions: microplate NRP2/VEGF-C binding assay

SMILES: CC(C)n1cnc2c(Nc3cccc(Cl)c3)nc(N(CCO)CCCO)nc21
- liver cell % of control [1]: 81.2%
- parasite % of control [1]: 381% (inactive)

SMILES: CC(C)C(CO)Nc1nc(Nc2ccc(S(=O)(=O)O)c(N)c2)c2ncn(C(C)C)c2n1 (stereo not given)
- liver cell % of control [1]: 101%
- parasite % of control [1]: 105% (inactive)

SMILES: NC(=O)c1cccc(-c2cc(Oc3ccc(OC(F)(F)F)cc3)ncn2)c1
- liver cell % of control [1]: 101%
- parasite % of control [1]: 113% (inactive)

SMILES: CCN1CCN(Cc2ccc(NC(=O)c3ccc(C)c(NC(=O)N4CCNC4=O)c3)cc2C(F)(F)F)CC1
- liver cell % of control [1]: 93%
- parasite % of control [1]: 163% (inactive)

SMILES: COc1cc(NC(=O)c2ccno2)cc(C(=O)Nc2cccc(C(F)(F)F)c2)c1
- liver cell % of control [1]: 96.7%
- parasite % of control [1]: 70% (inactive)

SMILES: O=C1NCCC(=NNc2cccnc2)c2c1[nH]c1ccc(Cl)cc21
- liver cell % of control [1]: 99.3%
- parasite % of control [1]: 133% (inactive)

SMILES: C=CC(=O)Nc1cccc(Oc2ccnc3[nH]ccc23)c1
- liver cell % of control [1]: 102%
- parasite % of control [1]: 56.9% (inactive)

SMILES: Cc1ccc(C(=O)Nc2cccc(C(F)(F)F)c2)cc1NC(=O)c1nccnc1N
- liver cell % of control [1]: 95%
- parasite % of control [1]: 83.1% (inactive)

SMILES: CC(C)C(CO)Nc1nc(Nc2cc(C(=O)O)cc(C(=O)O)c2)c2ncn(C(C)C)c2n1 (stereo not given)
- liver cell % of control [1]: 107%
- parasite % of control [1]: 38% (inactive)

SMILES: CS(=O)(=O)Nc1ccc(-c2cc(C=C3SC(N)=NC3=O)c[nH]c2=O)cc1
- liver cell % of control [1]: 97.7%
- parasite % of control [1]: 127% (inactive)

SMILES: Cn1c(C2=C(c3c4n(c5ccccc35)CCC(CN)C4)C(=O)NC2=O)cc2ccccc21 (stereo not given)
- liver cell % of control [1]: 41.8% and 77.6% and 88.8%
- parasite % of control [1]: 3.36% (inactive) and 70.7% (inactive) and 90.3% (inactive)

SMILES: CCN1CCN(Cc2ccc(C(=O)Nc3ccc(C)c(NCc4cnc(NC(=O)OC)cn4)c3)cc2C(F)(F)F)CC1
- liver cell % of control [1]: 105%
- parasite % of control [1]: 107% (inactive)

SMILES: CN(c1ccc(OC(F)(F)F)cc1)c1cc(-c2cccc(C(N)=O)c2)ncn1
- liver cell % of control [1]: 99.1%
- parasite % of control [1]: 107% (inactive)

SMILES: C=CC(=O)Nc1cccc(CN2C(=O)N(c3cc(OC)cc(OC)c3)Cc3cnc(NCCCCN(CC)CC)nc32)c1
- liver cell % of control [1]: 102%
- parasite % of control [1]: 70.3% (active)

SMILES: C=CC(=O)Nc1cccc(Nc2ccnc(Nc3ccc(N4CCN(C)CC4)cc3)n2)c1
- liver cell % of control [1]: 92.9%
- parasite % of control [1]: 184% (inactive)

SMILES: O=C(Nc1ccc(-c2csc(Nc3ccc(Cl)cc3)n2)cc1)c1cccc(C(F)(F)F)c1
- liver cell % of control [1]: 104%
- parasite % of control [1]: 88% (inactive)

SMILES: C=CC(=O)Nc1cccc(N2C(=O)N(c3cc(OC)cc(OC)c3)Cc3cnc(NCCCCN(CC)CC)nc32)c1
- liver cell % of control [1]: 102%
- parasite % of control [1]: 107% (inactive)

SMILES: COc1ccc(CNc2nc(NCc3ccc(OC)cc3)c3ncn(C4CCCC4)c3n2)cc1
- liver cell % of control [1]: 90.6%
- parasite % of control [1]: 265% (inactive)

SMILES: CC(C)C(CO)Nc1nc(Nc2ccc(Cl)c(C(=O)O)c2)c2ncn(C(C)C)c2n1 (stereo not given)
- liver cell % of control [1]: 94.7%
- parasite % of control [1]: 116% (inactive)

SMILES: CN(C)CC=CC(=O)Nc1cccc(-c2c[nH]c3ncnc(Oc4ccc(NC(=O)CC(=O)Nc5ccc(F)cc5)cc4F)c23)c1
- liver cell % of control [1]: 96.3%
- parasite % of control [1]: 155% (inactive)

SMILES: O=C1NC(=O)C(=Cc2ccc(-c3ccc(S(=O)(=O)N4CCNCC4)cc3)o2)C(=O)N1
- liver cell % of control [1]: 94.8%
- parasite % of control [1]: 303% (inactive)

SMILES: O=C(Nc1cccc(-c2csc(Nc3ccccc3)n2)c1)c1cc([N+](=O)[O-])cc(C(F)(F)F)c1
- liver cell % of control [1]: 92.9%
- parasite % of control [1]: 168% (inactive)

SMILES: CCN1CCN(Cc2ccc(NC(=O)c3ccc(C)c(NC(=O)c4c[nH]c5cc(C(F)(F)F)ccc5c4=O)c3)cc2C(F)(F)F)CC1
- liver cell % of control [1]: 45.6%
- parasite % of control [1]: 4.19% (active)

SMILES: O=C(Nc1cccc(-c2csc(Nc3ccccc3)n2)c1)c1ccccc1
- liver cell % of control [1]: 102%
- parasite % of control [1]: 31.8% (inactive)

SMILES: COc1ccc(CNc2nc(NCc3ccc(OC)cc3)c3ncn(C(C)C)c3n2)cc1
- liver cell % of control [1]: 107%
- parasite % of control [1]: 168% (inactive)

SMILES: Cc1ccc(C(=O)Nc2cccc(C(F)(F)F)c2)cc1NC(=O)c1cnnc2ccccc12
- liver cell % of control [1]: 104%
- parasite % of control [1]: 44.2% (inactive)

SMILES: Cc1cn(-c2cc(NC(=O)c3ccc(C)c(NC(=O)c4cccc(-c5cn[nH]c(=O)c5)c4)c3)cc(C(F)(F)F)c2)cn1
- liver cell % of control [1]: 97.4%
- parasite % of control [1]: 93.8% (inactive)

SMILES: O=C(Nc1ccc(-c2csc(Nc3ccccc3)n2)cc1)c1cc([N+](=O)[O-])cc(C(F)(F)F)c1
- liver cell % of control [1]: 102%
- parasite % of control [1]: 102% (inactive)

SMILES: COc1cc(NC(=O)c2csc(-c3ccncc3)n2)cc(C(=O)Nc2cccc(C(F)(F)F)c2)c1
- liver cell % of control [1]: 95.7%
- parasite % of control [1]: 124% (inactive)

SMILES: CCC(C)Oc1cc(-c2ccnc(Nc3cccc(Cl)c3)n2)ccn1 (stereo not given)
- liver cell % of control [1]: 58.3%
- parasite % of control [1]: 150% (inactive)

SMILES: CCN1CCN(Cc2ccc(NC(=O)c3ccc(C)c(NC(=O)c4ccnnc4)c3)cc2C(F)(F)F)CC1
- liver cell % of control [1]: 104%
- parasite % of control [1]: 100% (inactive)

SMILES: Cc1ccc(C(=O)Nc2cccc(C(F)(F)F)c2)cc1Nc1cncnc1
- liver cell % of control [1]: 102%
- parasite % of control [1]: 53.6% (inactive)

SMILES: CCN1CCN(Cc2ccc(NC(=O)c3cc(NC(=O)c4ccc5n[nH]nc5c4)cc(OC)c3)cc2C(F)(F)F)CC1
- liver cell % of control [1]: 101%
- parasite % of control [1]: 138% (inactive)

SMILES: Cc1ccc(C(=O)Nc2cccc(C(F)(F)F)c2)cc1NC(=O)c1c[nH]c2cc(C(F)(F)F)ccc2c1=O
- liver cell % of control [1]: 97.9%
- parasite % of control [1]: 25.1% (inactive)

SMILES: COc1cc(NC(=O)c2cc3cccc(OC)c3o2)cc(C(=O)Nc2cccc(C(F)(F)F)c2)c1
- liver cell % of control [1]: 95.6%
- parasite % of control [1]: 62.8% (inactive)

SMILES: Nc1cccc(-c2c[nH]c3ncc(-c4cccnc4)cc23)c1
- liver cell % of control [1]: 94.3%
- parasite % of control [1]: 42.1% (inactive)

SMILES: Nc1ccccc1CNc1nc(NCCO)nc2c1ncn2CCN1CCOCC1
- liver cell % of control [1]: 100%
- parasite % of control [1]: 125% (inactive)

SMILES: NC1=NC(=O)C(=Cc2cccc(-c3ccc(S(N)(=O)=O)cc3)c2)S1
- liver cell % of control [1]: 98%
- parasite % of control [1]: 377% (inactive)

SMILES: CCN1CCN(Cc2ccc(NC(=O)c3ccc(C)c(NC(=O)C4=NN(c5ccccc5)C(=O)C4)c3)cc2C(F)(F)F)CC1
- liver cell % of control [1]: 101%
- parasite % of control [1]: 72.3% (inactive)

SMILES: O=C(Nc1cccc(-c2csc(Nc3ccc(Cl)cc3)n2)c1)c1cc([N+](=O)[O-])cc(C(F)(F)F)c1
- liver cell % of control [1]: 95.1%
- parasite % of control [1]: 192% (inactive)

SMILES: NS(=O)(=O)c1ccc(-c2ccc(C=C3C(=O)Nc4ccccc43)o2)cc1
- liver cell % of control [1]: 99.7%
- parasite % of control [1]: 90.6% (inactive)

SMILES: O=C(Nc1cccc(-c2csc(Nc3ccc(Cl)cc3)n2)c1)c1ccccc1
- liver cell % of control [1]: 90.9%
- parasite % of control [1]: 112% (inactive)

SMILES: COc1cc(C(=O)NC2CCN(C)CC2)ccc1Nc1ncc2c(n1)N(C1CCCCC1)CCC(=O)N2C
- liver cell % of control [1]: 81.9%
- parasite % of control [1]: 520% (inactive)

SMILES: CC(C)n1cnc2c(N(Cc3ccccc3)c3cccc(Cl)c3)nc(N(CCN(C)C)Cc3ccccc3)nc21
- liver cell % of control [1]: 82.6%
- parasite % of control [1]: 9.42% (active)

SMILES: Cc1ccc([N+](=O)[O-])cc1S(=O)(=O)N(C)N=Cc1c[nH]c2ccc(Br)c[n+]12
- liver cell % of control [1]: 93%
- parasite % of control [1]: 3.49% (active)

SMILES: COc1ccc(CNc2nc(NCc3ccc(OC)cc3)c3[nH]cnc3n2)cc1
- liver cell % of control [1]: 92.9%
- parasite % of control [1]: 590% (inactive)

SMILES: CN(c1ccccc1CNc1nc(Nc2ccc3c(c2)CC(=O)N3)ncc1C(F)(F)F)S(C)(=O)=O
- liver cell % of control [1]: 53.6% and 51.8% and 95%
- parasite % of control [1]: 7.61% (inactive) and 53% (inactive) and 167% (inactive)

SMILES: O=C(Nc1ccc(-c2csc(Nc3ccccc3)n2)cc1)c1cccc(C(F)(F)F)c1
- liver cell % of control [1]: 99.8%
- parasite % of control [1]: 99.4% (inactive)

SMILES: CC(C)C(CO)N(Cc1cccc(F)c1)c1nc(Nc2cccc(Cl)c2)c2ncn(C(C)C)c2n1 (stereo not given)
- liver cell % of control [1]: 91.9%
- parasite % of control [1]: 62.1% (inactive)

SMILES: O=C(Nc1ccc(-c2csc(Nc3cccc(C(F)(F)F)c3)n2)cc1)c1ccccc1
- liver cell % of control [1]: 106%
- parasite % of control [1]: 69.1% (inactive)

SMILES: CN(C)CCCNc1ccc(-c2cc(Nc3cccc(Cl)c3)ncn2)cn1
- liver cell % of control [1]: 94.9%
- parasite % of control [1]: 108% (inactive)

SMILES: CCN1CCN(Cc2ccc(NC(=O)c3cc(NC(=O)C4=NN(c5ccccc5)C(=O)C4)cc(OC)c3)cc2C(F)(F)F)CC1
- liver cell % of control [1]: 100%
- parasite % of control [1]: 110% (inactive)

SMILES: CO[C@H]1C=CO[C@@]2(C)Oc3c(C)c(O)c4c(O)c(c5c(c4c3C2=O)NC2(CCN(CC(C)C)CC2)N=5)=NC(=O)/C(C)=C\C=C[C@H](C)[C@H](O)[C@@H](C)[C@@H](O)[C@@H](C)[C@H](OC(C)=O)[C@@H]1C
- outcome [2]: inactive
